SMILES strings stand for the structures. Compounds without any hit were thinned out: in the full panel of roughly 79,000, 15% have a hit. Values without a mark were called inactive. The source made the active and inactive calls. Cut-off read from the data, not from the text of the source: active = growth inhibition above about 70%; inactive = the rest.

The assay is described as follows: NCI Yeast Anticancer Drug Screen. Data for the sgs1 mgt1 strain (AID 161).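 Note: 0% = growth of cultures given vehicle only.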 As to conditions: S. cerevisiae sgs1 mgt1 strain, at 50.0 µM, active compounds read high. Put shortly:
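Mutant yeast exposed to compound; growth scored against vehicle-only wells.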
As to `Cc1nc(C(N)=S)sc1C(=O)CC(=O)C(=O)Nc1c(C(C)C)cccc1C(C)C`, the growth inhibition was -31.8%.
With `NC(CCNCCc1ccccc1)CNCCc1ccccc1` (stereo not given) the figure was 10.9%; with `O=C(COc1ccc(Cl)c(Cl)c1)Nc1ccc(C(=O)CCl)cc1`, 19.4%; with `CCOC(=O)c1ccc(N[C@@H]2c3cc4c(cc3C(c3cc(OC)c(O)c(OC)c3)[C@H]3C(=O)OCC32)OCO4)cc1` (stereo not given in full), 89.2% (active).
With `CC(Cc1nc2ccccc2[nH]1)Cc1nc2ccccc2[nH]1` the figure was 7.1%; with `CC1(c2ccc(C(O)c3ccccc3)s2)OCCO1` (stereo not given), 10.9%.
Take `O=C1c2ccccc2-c2ccc(N3C(=O)C=CC3=O)cc21`: the growth inhibition is 98.8% (active).
Take `O=NNc1nc2ncccc2cc1-c1ccccc1Cl`: the growth inhibition was -5.9%.
The figure for `Cc1c(Cl)cccc1NC(=O)C(=O)C1C(=O)CC(C)(C)CC1=O` is -1.2%.
With `Cc1cccc(/C=N/Nc2ccc([N+](=O)[O-])cc2[N+](=O)[O-])c1C` the figure was -5.1%; with `O=C(O)C1Cc2nc[nH]c2CN1CO` (stereo not given), -19.8%.
As for `CN(C)CCNc1ccc(NCCN(C)C)c2c1C(=O)c1ncsc1C2=O`, the growth inhibition is 14.2%.
The figure for `C=CCOC(=O)c1ccco1` is 2.35%.
In the case of `CC1(C)CC(C)(OC(=O)c2ccccc2)N=N1` (stereo not given), the growth inhibition was 20.1%.
The figure for `COC(=O)CCCc1ccc2c(c1)CC1(C2)Cc2cc3c(cc2C1)CCCC3` is -11.2%.
The figure for `CCOC(=O)NC(=O)c1cn(CC(=O)NCC(=O)NCC(=O)NCCCN2CCN(CCCNC(=O)CNC(=O)CNC(=O)Cn3cc(C(=O)NC(=O)OCC)c(=O)[nH]c3=O)CC2)c(=O)[nH]c1=O` is -6.85%; for `CC(=O)NC1C(OCC(=O)NCCNc2ccc([N+](=O)[O-])c3[nH]c4ccccc4c(=O)c23)C(O)C(CO)OC1(C)OCc1ccccc1` (stereo not given) it is -25.6%.
The figure for `O=C(CCCl)OC1CCCC1` is -3.6%.
For `CN(/N=C\c1ccc2ccccc2c1)C1=NCCN1`, the growth inhibition was -14.8%.
The figure for `C(=C\c1cc(-c2cc(/C=C/c3ccccc3)[nH]n2)n[nH]1)/c1ccccc1` is -14.3%; for `CCOC(=O)CCC(C(=O)c1cccnc1)c1ccccn1` (stereo not given) it is 6.7%; for `COc1c(CO)cc(C)cc1CO` it is -6.95%.
Regarding `Cc1ccc(OCCNCCO)cc1`, the growth inhibition was 6.3%.
As to `CCCCCCCCCCCCCCCCCC(CCCCCCCC)CCCCCCCC`, the growth inhibition was -30.8%.
As for `CCCCCCn1cnc2c(=S)nc[nH]c21`, the growth inhibition was 10.8%.
As for `O=S(O)CCCCSSCC(O)CO` (stereo not given), the growth inhibition is 15.2%.
The figure for `O=C1OC(c2cccc(Cl)c2)=N/C1=C\c1cc(Br)ccc1O` is 27.8%; for `CC(CC#N)NC(=O)C1CCC(N)=N1` (stereo not given) it is -8.95%; for `CCCCCCCCCCCCCCCCS` it is 17.6%.
With `CCOC(=O)CC1(c2ccccc2)OC(=O)c2ccccc21` (stereo not given) the figure was 8.65%.
With `NC(N)=NC(N)=Nc1ccccc1Br` the figure was -4.4%; with `CN(C)c1nc(-c2ccccc2)c(Cc2ccccc2)c(=O)o1`, 20.5%.
In the case of `c1cc2c3c(c1)ccc1ccc4cccc(c4c13)O2`, the growth inhibition was -24.2%.
The figure for `CC(C)CCC[C@@H](C)[C@H]1CC[C@H]2[C@@H]3CC[C@H]4C[C@H](N[C@@H]5CC[C@@]6(C)[C@@H](CC[C@@H]7[C@@H]6CC[C@]6(C)[C@@H]([C@H](C)CCCC(C)C)CC[C@@H]76)C5)CC[C@]4(C)[C@H]3CC[C@]12C` is 46.8%; for `O=C(N/N=C/c1cc(Br)cc(Br)c1O)c1ccccc1` it is 11.3%.
With `O=[N+]([O-])c1ccc(N=C/C=C/Nc2ccc([N+](=O)[O-])cc2)cc1` the figure was 10.5%; with `CC(C)(/C=N\O)NO`, 0.4%.
Regarding `CC(=O)OC1CCC2(C)C(CCC3(C)C2CCC2C4C5OC(=O)C4(CCC5(C)C)CCC23C)C1(C)C` (stereo not given), the growth inhibition is -17.1%.
With `O=C1NC(=O)c2c1c1cnn(-c3ccccc3)c1n1cccc21` the figure was 25.2%; with `O=C1c2ccccc2-c2ccc(-n3c(=O)c4ccccc4c4ccccc4c3=O)cc21`, 29.8%.
